# Measured values from PubChem BioAssay (Tox21).
# Values without a mark were called inactive. Results filed as inconclusive are left out. A call without a number means that no potency is given here. Activity calls are given as the source filed them. Unless noted, calls come from the whole dose curve.
# Assays:
# [1] = Nuclear factor erythroid 2-related factor 2/antioxidant responsive element (Nrf2/ARE) small molecule agonists: qHTS cell viability counter screen in human keratinocytes (AID 1919968; active = well fitted curve in the direction sought with a large enough effect in the repeat runs; an effect the other way counts as inactive or inconclusive; note: nearly all actives have a fitted effect of over 55% in size)
# Procedure, shortened: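 Cytotoxicity was multiplexed with the Nrf2/ARE luciferase assay in the same wells. Stably transfected HaCaT keratinocytes were treated with test compounds for 23 h at 37 C. Cell viability was then measured by CellTiter-Fluor fluorescence.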
# [2] = Nuclear factor erythroid 2-related factor 2/antioxidant responsive element (Nrf2/ARE) small molecule agonists: luciferase reporter gene qHTS assay in human keratinocytes (AID 1919969); note: nearly all actives have a fitted effect of over 35% in size; note: potency is the fitted concentration of half-maximal effect
# [3] = biological target: Gonadotropin-releasing hormone receptor (Homo sapiens) (UniProt P30968); assay: Human gonadotropin-releasing hormone receptor (GnRHR) small molecule agonists, calcium flux assay in GnRHR-HEK293 cells (AID 1920063); note: nearly all actives have a fitted effect of over 35% in size
# Procedure, shortened: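 Agonist activity was measured as intracellular calcium flux in HEK293 cells engineered to stably express human GnRHR. After dye loading for 1 hour at 37 C, compounds in DMSO were added and fluorescence was followed for 3 minutes.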
# [4] = biological target: KiSS-1 receptor (Homo sapiens) (UniProt Q969F8); assay: Human kisspeptin (KISS1R) small molecule agonists, calcium flux assay in KISS1R-HEK293 cells (AID 1920064; active = well fitted curve in the direction sought with a large enough effect in the repeat runs; an effect the other way counts as inactive or inconclusive)
# Procedure, shortened: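 Agonist activity is monitored as intracellular calcium rise in engineered HEK293 cells carrying human KISS1R. Cells are dye-loaded for 1 h at 37 C before compound addition, and fluorescence is recorded for 3 min.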
# [5] = G protein-coupled receptor (GPCR) small molecule agonists, calcium flux assay: HEK293 wild type cell line counter screen (AID 1920065)
# Procedure, shortened: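 Seed cells, incubate 18 h (37 C, 5% CO2); add calcium dye, 1 h at 37 C; pin-transfer compounds, ATP control or DMSO; read fluorescence 480/540 nm each second for 3 min.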
# [6] = p53 small molecule agonists, cell-based qHTS assay with human liver microsomes (AID 1963577)
# Procedure, shortened: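 Fluorescence of the beta-lactamase reporter in p53RE-bla cells, detected with LiveBLAzer substrate (2 h, room temperature, dark), served as the read-out after 16 h compound exposure at 37 C with human liver microsomes and NADPH, each 0.5 mg/mL final.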
# [7] = p53 small molecule agonists, cell-based qHTS assay with rat liver microsomes (AID 1963578)
# Procedure, shortened: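 Cells carrying a p53 response element–beta-lactamase reporter were plated and rested 5 h, then dosed with compound in DMSO plus rat liver microsomes and NADPH, each at 0.5 mg/mL final. After 16 h at 37 C, LiveBLAzer substrate was added for 2 h.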
# [8] = p53 small molecule agonists, cell-based qHTS assay with human liver microsomes: qHTS cell viability counter screen (AID 1963579); note: nearly all actives have a fitted effect of over 45% in size
# Procedure, shortened: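 Cytotoxicity counter screen: p53RE-bla, 4,000 cells/well; 5 h settle, 37 C/5% CO2; cpd + HLM 0.5 mg/mL + NADPH 0.5 mg/mL (final); 16 h, 37 C; CellTiter-Glo, 30 min RT, luminescence.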
# [9] = p53 small molecule agonists, cell-based qHTS assay with rat liver microsomes: qHTS cell viability counter screen (AID 1963580); note: nearly all actives have a fitted effect of over 45% in size
# Procedure, shortened: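 After the beta-lactamase ratio was read, CellTiter-Glo was added to the same wells and luminescence measured at 30 min; cells had been treated 16 h at 37 C with compounds, rat liver microsomes and NADPH (0.5 mg/mL final each).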
# [10] = p53 small molecule agonists, cell-based qHTS assay: qHTS cell viability counter screen (AID 1963581); note: nearly all actives have a fitted effect of over 45% in size
# Procedure, shortened: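 Viability was counter-screened in parallel with the p53 agonist reporter by measuring intracellular ATP luminescence in the same HCT-116 p53RE-bla wells after 16 h compound treatment at 37 C.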
# [11] = p53 small molecule agonists, cell-based qHTS assay (AID 1963582; active = well fitted activation curve with a large enough effect in the signal ratio in the repeat runs, not every such curve was filed as active; the % refers to the signal ratio)
# Procedure, shortened: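 Cells carrying a p53-responsive bla reporter are treated with test compounds for 16 h at 37 C; beta-lactamase activity is then detected with LiveBLAzer B/G FRET substrate after 2 h at room temperature.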
# [12] = biological target: 5-hydroxytryptamine receptor 2A (Homo sapiens) (UniProt P28223); assay: 5-hydroxytryptamine receptor 2A (HTR2A) small molecule antagonists, cell-based qHTS assay (AID 1963586); note: nearly all actives have a fitted effect of over 45% in size
# Procedure, shortened: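 CHO cells stably expressing human HTR2A were plated for 18 h at 37 C, then loaded with calcium dye for 1 h. Compounds were preincubated 5 min at room temperature before DOI (4 nM solution) was added. Kinetic fluorescence was read for 3 min.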
# [13] = biological target: 5-hydroxytryptamine receptor 2A (Homo sapiens) (UniProt P28223); assay: 5-hydroxytryptamine receptor 2A (HTR2A) small molecule agonists, cell-based qHTS assay (AID 1963587); note: nearly all actives have a fitted effect of over 30% in size
# Procedure, shortened: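 CHO cells stably expressing human HTR2A, plated 18 h, loaded with calcium dye 1 h at 37 C. Agonist mode: compounds added and intracellular calcium fluorescence recorded kinetically for 2 min at 1 sec intervals.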
# [14] = biological target: Muscarinic acetylcholine receptor M1 (Homo sapiens) (UniProt P11229); assay: Cholinergic receptor muscarinic 1 (CHRM1) small molecule agonists, cell-based qHTS assay (AID 1963589); note: nearly all actives have a fitted effect of over 35% in size
# Procedure, shortened: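 Cells were plated and incubated 18 h at 37 C/5% CO2, loaded with calcium dye for 1 h at 37 C, then treated with compounds in DMSO. Fluorescence was recorded kinetically at 1 sec intervals.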
# [15] = cAMP Responsive Elements (CRE) small molecule agonists, cell-based qHTS assay (AID 1963590)
# Procedure, shortened: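 Cells carrying a CRE-driven beta-lactamase reporter (HEK 293T) are seeded, incubated overnight (18 h), and treated with test compounds for 3 h at 37 C; reporter activity is then detected with a FRET substrate after 2 h at room temperature.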
# [16] = cAMP Responsive Elements (CRE) small molecule antagonists, cell-based qHTS assay (AID 1963591; active = well fitted inhibition curve with a large enough effect in the signal ratio in the repeat runs, not every such curve was filed as active; the % refers to the signal ratio)
# Procedure, shortened: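 Cells (CRE-bla HEK 293T, DMEM with 10% dialyzed FBS and 25 mM HEPES) are seeded and incubated 18 h. Compounds are added with NKH477 agonist at 0.25 uM final for 3 h, then FRET substrate for 2 h.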
# [17] = biological target: Beta-2 adrenergic receptor (Homo sapiens) (UniProt P07550); assay: Adrenergic beta2 receptor (ADRB2) small molecule antagonists, cell-based qHTS assay (AID 1963592); note: series mostly up to about 92 µM; nearly all actives have a fitted effect of over 50% in size
# Procedure, shortened: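 Assay format: CHO-ADRB2 cells, 18-20hr seeding at 37C/5% CO2, then compound plus 1nM isoproterenol agonist mix for 0.5hr RT. Homogeneous time-resolved fluorescence cAMP detection after 1hr, expressed as 665/615 nm ratio.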
# [18] = biological target: D(2) dopamine receptor (Homo sapiens) (UniProt P14416); assay: Dopamine D2 receptor (DRD2) small molecule agonists, cell-based qHTS assay (AID 1963594); note: nearly all actives have a fitted effect of over 35% in size
# Procedure, shortened: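 HEK293 cells stably expressing human DRD2, pre-treated with PDE inhibitor Ro20-1724 (0.1 mM final) and compound 10 min at room temperature, then stimulated with NKH477 (200nM […]) for 30 min. cAMP read by HTRF (665/620 nm).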
# [19] = biological target: D(2) dopamine receptor (Homo sapiens) (UniProt P14416); assay: Dopamine D2 receptor (DRD2) small molecule antagonists, cell-based qHTS assay (AID 1963595; active = well fitted inhibition curve with a large enough effect in the signal ratio in the repeat runs, with a control signal flat; the % refers to the signal ratio)
# Procedure, shortened: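 HEK293 cells stably expressing DRD2 were preincubated with 0.1 mM Ro20-1724, then with compound for 10 min at room temperature. Cells were stimulated with 200 nM NKH477 plus 12 nM quinpirole for 30 min, and cAMP was read by HTRF.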
# [20] = biological target: Muscarinic acetylcholine receptor M1 (Homo sapiens) (UniProt P11229); assay: Cholinergic receptor muscarinic 1 (CHRM1) small molecule antagonists, cell-based qHTS assay (AID 1963588); note: nearly all actives have a fitted effect of over 40% in size
# Procedure, shortened: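 Compounds were tested at 15 concentrations in three independent runs. Dye-loaded CHRM1-CHO cells were exposed 5 min at room temperature before stimulation by acetylcholine added at 50nM. Intracellular calcium was read kinetically on FDSS for 3 min.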
# Chain of KiSS-1 receptor (Homo sapiens) (Q969F8 whole entry, looked up): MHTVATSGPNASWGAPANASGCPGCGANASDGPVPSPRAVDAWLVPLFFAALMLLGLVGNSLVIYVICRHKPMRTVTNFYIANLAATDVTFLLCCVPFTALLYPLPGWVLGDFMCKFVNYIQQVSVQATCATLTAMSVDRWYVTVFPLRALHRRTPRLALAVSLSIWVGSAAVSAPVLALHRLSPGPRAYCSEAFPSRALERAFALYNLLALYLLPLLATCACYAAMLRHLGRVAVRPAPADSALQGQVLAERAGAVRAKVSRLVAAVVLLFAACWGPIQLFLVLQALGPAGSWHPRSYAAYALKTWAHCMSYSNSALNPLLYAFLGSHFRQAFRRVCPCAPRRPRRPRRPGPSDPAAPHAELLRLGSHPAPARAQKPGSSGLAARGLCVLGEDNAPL
# Chain of Muscarinic acetylcholine receptor M1 (Homo sapiens) (P11229 whole entry, looked up): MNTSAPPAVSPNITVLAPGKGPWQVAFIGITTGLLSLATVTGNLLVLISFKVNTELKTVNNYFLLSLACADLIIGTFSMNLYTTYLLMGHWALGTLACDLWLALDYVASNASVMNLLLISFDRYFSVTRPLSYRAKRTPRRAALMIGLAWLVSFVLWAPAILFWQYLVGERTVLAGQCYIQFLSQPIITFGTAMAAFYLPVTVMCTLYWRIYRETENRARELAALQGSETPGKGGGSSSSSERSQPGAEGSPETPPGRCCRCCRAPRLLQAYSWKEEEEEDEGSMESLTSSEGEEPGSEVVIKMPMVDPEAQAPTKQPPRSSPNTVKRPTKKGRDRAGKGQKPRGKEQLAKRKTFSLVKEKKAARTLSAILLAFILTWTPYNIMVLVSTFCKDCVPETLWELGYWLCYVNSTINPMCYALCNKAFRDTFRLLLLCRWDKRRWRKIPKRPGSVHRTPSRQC
# Chain of Beta-2 adrenergic receptor (Homo sapiens) (P07550 whole entry, looked up): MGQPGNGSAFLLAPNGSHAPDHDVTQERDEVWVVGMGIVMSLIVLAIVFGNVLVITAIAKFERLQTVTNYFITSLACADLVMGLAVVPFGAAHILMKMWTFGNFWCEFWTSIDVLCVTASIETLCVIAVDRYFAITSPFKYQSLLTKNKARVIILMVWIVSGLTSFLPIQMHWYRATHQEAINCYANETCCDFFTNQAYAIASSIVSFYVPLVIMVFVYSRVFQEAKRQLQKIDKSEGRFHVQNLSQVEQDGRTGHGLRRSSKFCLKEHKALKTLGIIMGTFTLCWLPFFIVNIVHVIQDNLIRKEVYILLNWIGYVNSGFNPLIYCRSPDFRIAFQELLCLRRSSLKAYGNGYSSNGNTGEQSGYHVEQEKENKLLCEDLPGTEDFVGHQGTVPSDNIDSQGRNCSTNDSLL
# Chain of D(2) dopamine receptor (Homo sapiens) (P14416 whole entry, looked up): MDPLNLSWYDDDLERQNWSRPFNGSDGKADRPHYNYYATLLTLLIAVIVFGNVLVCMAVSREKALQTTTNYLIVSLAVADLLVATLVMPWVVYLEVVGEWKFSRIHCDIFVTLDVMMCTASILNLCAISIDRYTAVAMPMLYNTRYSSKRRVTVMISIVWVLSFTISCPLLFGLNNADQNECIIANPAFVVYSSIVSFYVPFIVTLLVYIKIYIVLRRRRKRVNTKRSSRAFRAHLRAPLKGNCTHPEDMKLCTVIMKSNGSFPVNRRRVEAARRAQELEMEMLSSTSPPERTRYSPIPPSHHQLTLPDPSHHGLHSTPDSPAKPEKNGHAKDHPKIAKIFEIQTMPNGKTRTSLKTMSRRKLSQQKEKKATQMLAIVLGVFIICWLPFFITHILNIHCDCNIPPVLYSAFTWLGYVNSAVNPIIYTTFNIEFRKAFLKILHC
# Chain of Gonadotropin-releasing hormone receptor (Homo sapiens) (P30968 whole entry, looked up): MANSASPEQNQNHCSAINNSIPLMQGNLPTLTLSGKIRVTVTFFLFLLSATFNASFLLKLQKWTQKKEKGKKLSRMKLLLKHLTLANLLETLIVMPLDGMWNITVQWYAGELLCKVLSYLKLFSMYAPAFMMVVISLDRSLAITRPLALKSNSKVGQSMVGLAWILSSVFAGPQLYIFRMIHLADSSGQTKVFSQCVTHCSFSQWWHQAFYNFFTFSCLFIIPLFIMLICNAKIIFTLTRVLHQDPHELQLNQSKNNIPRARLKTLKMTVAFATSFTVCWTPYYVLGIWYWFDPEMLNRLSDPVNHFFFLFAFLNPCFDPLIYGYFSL
# Chain of 5-hydroxytryptamine receptor 2A (Homo sapiens) (P28223 whole entry, looked up): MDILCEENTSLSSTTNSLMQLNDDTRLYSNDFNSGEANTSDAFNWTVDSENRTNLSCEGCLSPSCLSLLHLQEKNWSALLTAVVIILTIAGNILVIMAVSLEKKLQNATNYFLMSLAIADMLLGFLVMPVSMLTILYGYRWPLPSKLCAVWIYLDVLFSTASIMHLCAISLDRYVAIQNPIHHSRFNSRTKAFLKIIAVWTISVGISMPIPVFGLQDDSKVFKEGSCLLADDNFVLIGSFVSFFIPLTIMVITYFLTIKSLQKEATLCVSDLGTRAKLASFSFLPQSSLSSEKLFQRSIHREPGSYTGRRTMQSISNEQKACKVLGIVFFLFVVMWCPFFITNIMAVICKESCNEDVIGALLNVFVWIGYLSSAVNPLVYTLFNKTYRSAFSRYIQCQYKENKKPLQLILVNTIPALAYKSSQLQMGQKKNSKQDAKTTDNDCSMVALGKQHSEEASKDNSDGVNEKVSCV
Compound,Potency [1],Potency [2],Potency [3],Potency [4],Potency [5],Potency [6],Potency [7],Potency [8],Potency [9],Potency [10],Potency [11],Potency [12],Potency [13],Potency [14],Potency [15],Potency [16],Potency [17],Potency [18],Potency [19],Potency [20]
C=CCCCCCCCC,inactive,inactive,inactive,inactive,inactive,inactive,inactive,inactive,inactive,inactive,inactive,inactive,inactive,inactive,inactive,inactive,inactive,inactive,inactive,
CCC(C(=O)NC(N)=O)c1ccccc1 (centres undefined),inactive,inactive,inactive,inactive,inactive,inactive,inactive,inactive,inactive,inactive,inactive,inactive,inactive,inactive,,inactive,inactive,,inactive,inactive
CCOC(C)(C)C,inactive,inactive,inactive,inactive,inactive,inactive,inactive,inactive,inactive,inactive,inactive,inactive,inactive,inactive,inactive,inactive,inactive,inactive,inactive,
CC(=O)S[C@H](C(=O)N[C@H]1Cc2ccccc2[C@H]2CCC[C@@H](C(=O)O)N2C1=O)C(C)C,inactive,inactive,inactive,inactive,inactive,inactive,inactive,inactive,inactive,inactive,inactive,inactive,,inactive,inactive,inactive,inactive,inactive,inactive,
CN1C(CCl)Nc2cc(Cl)c(S(N)(=O)=O)cc2S1(=O)=O (centres undefined),inactive,inactive,inactive,inactive,inactive,inactive,inactive,inactive,inactive,inactive,inactive,inactive,,inactive,inactive,inactive,inactive,inactive,,inactive
N#Cc1cc(NC(=O)C(=O)O)c(Cl)c(NC(=O)C(=O)O)c1,inactive,inactive,inactive,inactive,inactive,inactive,inactive,inactive,inactive,inactive,inactive,inactive,,inactive,inactive,inactive,inactive,inactive,inactive,inactive
c1ccc2c(c1)CCc1ccccc1N2,inactive,61.4 µM (active),inactive,inactive,inactive,inactive,inactive,inactive,inactive,inactive,inactive,inactive,inactive,inactive,inactive,inactive,,inactive,inactive,
